Assay results reported in PubChem BioAssay (NCI).
The panel holds about 79,000 compounds, 15% with a hit somewhere; the sample as a whole holds those more often. Values without a mark were called inactive. The source made the active and inactive calls. Rule as the data show it: active = growth inhibition above about 70%; inactive = the rest.

Columns and labels:
[1] = NCI Yeast Anticancer Drug Screen. Data for the rad50 strain (AID 155);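 also: 0% = growth of vehicle-only cultures of the same strain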; details: S. cerevisiae rad50 strain growth inhibition, hits give high values
In short: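 Growth of the mutant yeast was measured after compound exposure and referenced to vehicle-treated cultures.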

[2] = NCI Yeast Anticancer Drug Screen. Data for the mec2-1 strain (AID 157); details: S. cerevisiae mec2-1 strain, hits give high values
In short: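 Compounds were applied to mec2-1 yeast cells. Their growth was then compared with that of vehicle-treated cultures to give growth inhibition.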

[3] = NCI Yeast Anticancer Drug Screen. Data for the sgs1 mgt1 strain (AID 161);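 also: 0% = growth of cultures given vehicle only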; details: S. cerevisiae sgs1 mgt1 strain, hits give high values
In short: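 This yeast growth screen uses a strain with defined DNA-repair lesions; compound-treated growth is compared with vehicle-treated growth.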

[4] = NCI Yeast Anticancer Drug Screen. Data for the cln2 rad14 strain (AID 165);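 also: 0% = growth equal to vehicle treated cultures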; details: S. cerevisiae cln2 rad14 strain, hits give high values
In short: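 Strain: cln2 rad14 yeast, altered in cell cycle control and DNA damage repair. Read-out: growth inhibition vs vehicle.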

[5] = NCI Yeast Anticancer Drug Screen. Data for the bub3 strain (AID 167); details: S. cerevisiae bub3 mutant strain, hits give high values
In short: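 Whole-cell yeast assay. The mutant strain was incubated with compounds, and growth inhibition was determined by comparison with vehicle-treated cells.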

[6] = NCI Yeast Anticancer Drug Screen. Data for the mlh1 rad18 strain (AID 175); details: S. cerevisiae mlh1 rad18 strain growth inhibition, hits give high values
In short: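 A repair-deficient yeast strain is exposed to test compound, and growth is scored relative to vehicle-treated controls.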

[7] = at 5.0 µM (retest, dose inferred, filed as 0.5)
[8] = at 50.0 µM (retest, dose inferred, filed as 5.0)

**Q.** Which growth inhibition [1, 7] does the source give for Cc1ccc([N+](=O)[O-])cc1Cl here?
**A.** Its growth inhibition is -3%.

**Q.** And the growth inhibition [1, 8]?
**A.** Its growth inhibition is -4%.

**Q.** What about the growth inhibition ([1]; at 50.0 µM) of the same compound?
**A.** The growth inhibition was -4.35%.

**Q.** And the growth inhibition [2, 7]?
**A.** The growth inhibition was 2%.

**Q.** And the growth inhibition [2, 8]?
**A.** The growth inhibition was -2%.

**Q.** And the growth inhibition ([2]; at 50.0 µM)?
**A.** The growth inhibition was -8.45%.

**Q.** And the growth inhibition [3, 7]?
**A.** The growth inhibition was 1%.

**Q.** And the growth inhibition [3, 8]?
**A.** The growth inhibition was -1%.

**Q.** What about the growth inhibition ([3]; at 50.0 µM) of the same compound?
**A.** Its growth inhibition is -2.6%.

**Q.** And the growth inhibition [4, 7]?
**A.** The growth inhibition was -2%.

**Q.** And the growth inhibition [4, 8]?
**A.** The growth inhibition was -1%.

**Q.** And the growth inhibition ([4]; at 50.0 µM)?
**A.** The growth inhibition was 93.2% (active).

**Q.** And the growth inhibition [5, 7]?
**A.** Its growth inhibition is -3%.

**Q.** What about the growth inhibition [5, 8] of the same compound?
**A.** The growth inhibition was -4%.

**Q.** And the growth inhibition ([5]; at 50.0 µM)?
**A.** Its growth inhibition is -3.85%.

**Q.** And the growth inhibition [6, 7]?
**A.** The growth inhibition was -1%.

**Q.** What about the growth inhibition [6, 8] of the same compound?
**A.** The growth inhibition was -6%.

**Q.** What about the growth inhibition ([6]; at 50.0 µM) of the same compound?
**A.** Its growth inhibition is -2.45%.

**Q.** Which growth inhibition [1, 7] does the source give for CC(=O)c1c(-c2ccc(Cl)cc2)c(-c2ccc(Cl)cc2)nn(CCO)c1=O here?
**A.** The growth inhibition was 12%.

**Q.** And the growth inhibition [1, 8]?
**A.** Its growth inhibition is 86% (active).

**Q.** What about the growth inhibition ([1]; at 50.0 µM) of the same compound?
**A.** Its growth inhibition is 97.8% (active).

**Q.** What about the growth inhibition [2, 7] of the same compound?
**A.** Its growth inhibition is 4%.

**Q.** And the growth inhibition [2, 8]?
**A.** The growth inhibition was 76% (active).

**Q.** What about the growth inhibition ([2]; at 50.0 µM) of the same compound?
**A.** Its growth inhibition is 97.9% (active).

**Q.** What about the growth inhibition [3, 7] of the same compound?
**A.** Its growth inhibition is 2%.

**Q.** What about the growth inhibition [3, 8] of the same compound?
**A.** Its growth inhibition is 89% (active).

**Q.** And the growth inhibition ([3]; at 50.0 µM)?
**A.** The growth inhibition was 98.2% (active).

**Q.** And the growth inhibition [4, 7]?
**A.** Its growth inhibition is 3%.

**Q.** And the growth inhibition [4, 8]?
**A.** Its growth inhibition is 78% (active).

**Q.** What about the growth inhibition ([4]; at 50.0 µM) of the same compound?
**A.** Its growth inhibition is 89.3% (active).

**Q.** What about the growth inhibition [5, 7] of the same compound?
**A.** The growth inhibition was 4%.

**Q.** What about the growth inhibition [5, 8] of the same compound?
**A.** The growth inhibition was 78% (active).

**Q.** And the growth inhibition ([5]; at 50.0 µM)?
**A.** Its growth inhibition is 92.1% (active).

**Q.** And the growth inhibition [6, 7]?
**A.** The growth inhibition was 4%.

**Q.** And the growth inhibition [6, 8]?
**A.** The growth inhibition was 80% (active).

**Q.** And the growth inhibition ([6]; at 50.0 µM)?
**A.** The growth inhibition was 97.8% (active).

**Q.** With [O-][n+]1c(-c2ccccc2)c(Cl)c(-c2ccccc2)n1O as the compound, how does the growth inhibition [1, 7] read?
**A.** The growth inhibition was 4%.

**Q.** What about the growth inhibition [1, 8] of the same compound?
**A.** The growth inhibition was 75% (active).

**Q.** What about the growth inhibition ([1]; at 50.0 µM) of the same compound?
**A.** The growth inhibition was 86.3% (active).

**Q.** And the growth inhibition [2, 7]?
**A.** The growth inhibition was 0%.

**Q.** What about the growth inhibition [2, 8] of the same compound?
**A.** The growth inhibition was 94% (active).

**Q.** And the growth inhibition ([2]; at 50.0 µM)?
**A.** The growth inhibition was 97% (active).

**Q.** What about the growth inhibition [3, 7] of the same compound?
**A.** The growth inhibition was 4%.

**Q.** And the growth inhibition [3, 8]?
**A.** The growth inhibition was 92% (active).

**Q.** What about the growth inhibition ([3]; at 50.0 µM) of the same compound?
**A.** Its growth inhibition is 97.6% (active).

**Q.** What about the growth inhibition [4, 7] of the same compound?
**A.** Its growth inhibition is 0%.

**Q.** What about the growth inhibition [4, 8] of the same compound?
**A.** The growth inhibition was 53%.

**Q.** And the growth inhibition ([4]; at 50.0 µM)?
**A.** Its growth inhibition is 92.7% (active).

**Q.** What about the growth inhibition [5, 7] of the same compound?
**A.** Its growth inhibition is 8%.

**Q.** What about the growth inhibition [5, 8] of the same compound?
**A.** Its growth inhibition is 96% (active).

**Q.** And the growth inhibition ([5]; at 50.0 µM)?
**A.** The growth inhibition was 97.8% (active).

**Q.** What about the growth inhibition [6, 7] of the same compound?
**A.** The growth inhibition was 4%.

**Q.** And the growth inhibition [6, 8]?
**A.** The growth inhibition was 95% (active).

**Q.** What about the growth inhibition ([6]; at 50.0 µM) of the same compound?
**A.** Its growth inhibition is 97.5% (active).

**Q.** With N#CCCN(CCC#N)Cc1c(O)c(O)c(CN(CCC#N)CCC#N)c2ccccc12 as the compound, how does the growth inhibition [1, 7] read?
**A.** Its growth inhibition is -2%.

**Q.** And the growth inhibition [1, 8]?
**A.** The growth inhibition was 12%.

**Q.** And the growth inhibition ([1]; at 50.0 µM)?
**A.** The growth inhibition was 61.1%.

**Q.** What about the growth inhibition [2, 7] of the same compound?
**A.** The growth inhibition was -1%.

**Q.** What about the growth inhibition [2, 8] of the same compound?
**A.** The growth inhibition was 41%.

**Q.** And the growth inhibition ([2]; at 50.0 µM)?
**A.** The growth inhibition was 48%.

**Q.** What about the growth inhibition [3, 7] of the same compound?
**A.** Its growth inhibition is -10%.

**Q.** What about the growth inhibition [3, 8] of the same compound?
**A.** The growth inhibition was 46%.

**Q.** And the growth inhibition ([3]; at 50.0 µM)?
**A.** The growth inhibition was 59.2%.

**Q.** What about the growth inhibition [4, 7] of the same compound?
**A.** Its growth inhibition is 0%.

**Q.** What about the growth inhibition [4, 8] of the same compound?
**A.** The growth inhibition was -7%.

**Q.** What about the growth inhibition ([4]; at 50.0 µM) of the same compound?
**A.** The growth inhibition was 46.2%.

**Q.** What about the growth inhibition [5, 7] of the same compound?
**A.** Its growth inhibition is -3%.

**Q.** And the growth inhibition [5, 8]?
**A.** Its growth inhibition is 26%.

**Q.** And the growth inhibition ([5]; at 50.0 µM)?
**A.** The growth inhibition was 54%.

**Q.** What about the growth inhibition [6, 7] of the same compound?
**A.** The growth inhibition was -4%.

**Q.** What about the growth inhibition [6, 8] of the same compound?
**A.** Its growth inhibition is 25%.

**Q.** And the growth inhibition ([6]; at 50.0 µM)?
**A.** The growth inhibition was 59%.

**Q.** With C[N+](C)(C)CC(=O)N/N=C/c1oc(-c2c(O)ccc3ccccc23)c(-c2c(O)ccc3ccccc23)c1[N+](=O)[O-] as the compound, how does the growth inhibition [1, 7] read?
**A.** The growth inhibition was 57%.

**Q.** And the growth inhibition [1, 8]?
**A.** The growth inhibition was 57%.

**Q.** And the growth inhibition ([1]; at 50.0 µM)?
**A.** Its growth inhibition is 90% (active).

**Q.** And the growth inhibition [2, 7]?
**A.** Its growth inhibition is 47%.

**Q.** And the growth inhibition [2, 8]?
**A.** The growth inhibition was 47%.

**Q.** And the growth inhibition ([2]; at 50.0 µM)?
**A.** Its growth inhibition is 90.6% (active).

**Q.** And the growth inhibition [3, 7]?
**A.** Its growth inhibition is 51%.

**Q.** And the growth inhibition [3, 8]?
**A.** The growth inhibition was 51%.

**Q.** And the growth inhibition ([3]; at 50.0 µM)?
**A.** Its growth inhibition is 90.2% (active).

**Q.** And the growth inhibition [4, 7]?
**A.** Its growth inhibition is 13%.

**Q.** And the growth inhibition [4, 8]?
**A.** Its growth inhibition is 13%.

**Q.** What about the growth inhibition ([4]; at 50.0 µM) of the same compound?
**A.** The growth inhibition was 80.9% (active).

**Q.** What about the growth inhibition [5, 7] of the same compound?
**A.** The growth inhibition was 44%.

**Q.** What about the growth inhibition [5, 8] of the same compound?
**A.** The growth inhibition was 44%.

**Q.** And the growth inhibition ([5]; at 50.0 µM)?
**A.** The growth inhibition was 84.4% (active).

**Q.** And the growth inhibition [6, 7]?
**A.** The growth inhibition was 58%.

**Q.** What about the growth inhibition [6, 8] of the same compound?
**A.** The growth inhibition was 58%.

**Q.** What about the growth inhibition ([6]; at 50.0 µM) of the same compound?
**A.** Its growth inhibition is 84.2% (active).

**Q.** For COc1ccc2c(c1)nc1ccc(Cl)cc1[n+]2C, which growth inhibition [1, 7] is on record?
**A.** Its growth inhibition is -6%.

**Q.** And the growth inhibition [1, 8]?
**A.** Its growth inhibition is 61%.

**Q.** And the growth inhibition ([1]; at 50.0 µM)?
**A.** The growth inhibition was 82.2% (active).

**Q.** And the growth inhibition [2, 7]?
**A.** Its growth inhibition is 2%.

**Q.** What about the growth inhibition [2, 8] of the same compound?
**A.** The growth inhibition was 64%.

**Q.** What about the growth inhibition ([2]; at 50.0 µM) of the same compound?
**A.** The growth inhibition was 84.1% (active).

**Q.** What about the growth inhibition [3, 7] of the same compound?
**A.** Its growth inhibition is -2%.

**Q.** What about the growth inhibition [3, 8] of the same compound?
**A.** Its growth inhibition is 55%.

**Q.** And the growth inhibition ([3]; at 50.0 µM)?
**A.** Its growth inhibition is 82.2% (active).

**Q.** And the growth inhibition [4, 7]?
**A.** The growth inhibition was -7%.

**Q.** And the growth inhibition [4, 8]?
**A.** Its growth inhibition is 52%.

**Q.** What about the growth inhibition ([4]; at 50.0 µM) of the same compound?
**A.** The growth inhibition was 83.1% (active).

**Q.** And the growth inhibition [5, 7]?
**A.** Its growth inhibition is 7%.

**Q.** And the growth inhibition [5, 8]?
**A.** Its growth inhibition is 70% (active).

**Q.** What about the growth inhibition ([5]; at 50.0 µM) of the same compound?
**A.** The growth inhibition was 92.2% (active).

**Q.** And the growth inhibition [6, 7]?
**A.** The growth inhibition was 6%.

**Q.** What about the growth inhibition [6, 8] of the same compound?
**A.** The growth inhibition was 66%.

**Q.** What about the growth inhibition ([6]; at 50.0 µM) of the same compound?
**A.** Its growth inhibition is 89% (active).
